These results are taken from PubChem BioAssay.

By inhibition is commonly meant the drop in the measured response relative to a control, in per cent.

A short description of assay [1]: inhibitors of TNFa-induced NFkB p65 translocation, primary screen, imaging, HUVEC, MLSMR starter and 10KST1 sets (AID 438;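 active = inhibition above 20% together with a positive visual image hit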;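 note: compound added about 3h40 before a 20 min TNFalpha stimulation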;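 for inhibition: signal is the nuclear over cytoplasmic p65 intensity ratio per well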). As to conditions: HUVEC TNFa-induced p65 nuclear translocation; cell count: measured here: nuclei count (cytotoxicity indicator), at 2.08 µM; inhibition: at 2 µM, stronger effect = higher value, 0% TNFa-plus-vehicle, 100% no-TNFa wells.
Assay [2] can be described thus: reduction of polyQ htt aggregates in cells – imaging, exon1htt(103Q)mCFP cells, high-content imaging, primary screen (AID 483).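 For nuclei count: percent of the per-plate median nuclei count of sample wells.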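 Note: compound exposure lasted 3 days before fixation.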 As to conditions: exon1htt(103Q)mCFP cell line, aggregate imaging, at 2 µM; inhibition of aggregation: stronger effect = higher value; nuclei count: measured here: cell count, toxicity.
A short description of assay [3]: endothelial E-selectin expression blockers – imaging, HUVEC, immunofluorescence, MLSMR starter and 10KST1 sets, primary screen (AID 487;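 active = visually confirmed hit in the image check and inhibition above 20%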;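 for inhibition: signal is fraction of cell area covered by stained E-selectin grains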;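 for nuclei count: 100% = median nuclei count of all wells on the same plate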). To be noted: HUVEC TNFalpha-induced E-selectin immunofluorescence imaging, at 2 µM; inhibition: stronger effect = higher value; nuclei count: measured here: cell number, toxicity.
For assay [4], the target named is Voltage-gated potassium channel subunit beta-2 (Rattus norvegicus) (UniProt P62483). Nature of the assay: inhibitors of rat Kvbeta2 reductase activity – biochemical, NADPH fluorescence, primary screen (AID 622;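 active = fluorescence slope higher than the sample average by over 3 SD, cut at about -0.22 in these data, passing the limit was not always enough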;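 note: slope of raw intensity against log time taken from 70 to 1610 s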). As to conditions: recombinant KvBeta, 4-cyanobenzaldehyde reduction, at 10 µM, stronger effect = higher value.
For assay [5] the target is unchanged. Put plainly: enhancers of rat Kvbeta2 NADPH turnover – biochemical, NADPH fluorescence, primary screen (AID 623;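 active = NADPH fluorescence slope more negative than the mean of all samples by about 3 SD, 99.7% confidence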;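 note: fluorescence intensity change per second fitted from 20 to 320 s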). To be noted: Recombinant KvBeta, NADPH fluorescence decrease slope, 10 min; at 10 µM; stronger effect = lower value.
Assay [6] concerns the target Alpha-2C adrenergic receptor (Homo sapiens) (UniProt P18825). Put plainly: compounds altering alpha2C-coupled GIRK flux – cell-based, HEK293 alpha2C/GIRK1/2, thallium flux, primary screen (AID 624;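 active = fluorescence slope after compound addition differing from the mean of all screened samples at 99.7% confidence, in either direction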;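 note: slope of fluorescence ratio to pre-addition baseline per second over 15 to 24 s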). To be noted: thallium flux BTC fluorescence, at 10 µM, actives lie on both sides.
Assay [7] is described as follows: blockers of RIG-like receptor reporter activation – cell-based, Sendai virus stimulus, luciferase, 10K MLSCN set, TLR/RLR signaling modifier project, primary screen (AID 602276;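 active = inhibition at or above 50% at 10 µM; inactive = inhibition below 50%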;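 note: firefly luciferase from ISG56 promoter only with Renilla not read in this screen; 0% = Sendai virus plus DMSO and 100% = medium plus DMSO without virus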). To be noted: HEK293 RL24 IRF3 luciferase reporter, at 10 µM, stronger effect = higher value. A general note: Reporter assays use an easily measured gene product as a stand-in for the process of interest.

Assay [8] in a line: TLR3 IRF3 reporter activation blockers – cell-based, poly I:C stimulus, luciferase, 10K MLSCN set, primary screen (AID 602277;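 active = inhibition of the reporter signal at or above 50%; inactive = inhibition below 50%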). To be noted: HEK293-TLR3 RL24 IRF3 luciferase reporter, at 10 µM, stronger effect = higher value.

Molecules are shown by their SMILES. Active and inactive are the calls of the source.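 Rule for the calls, unless noted: active = visual image review flags a hit and inhibition of aggregation exceeds 20%; inconclusive = visual hit but inhibition at or below 20%; inactive = no hit on visual image review.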

Sequence of Voltage-gated potassium channel subunit beta-2 (Rattus norvegicus) (P62483 whole entry, looked up): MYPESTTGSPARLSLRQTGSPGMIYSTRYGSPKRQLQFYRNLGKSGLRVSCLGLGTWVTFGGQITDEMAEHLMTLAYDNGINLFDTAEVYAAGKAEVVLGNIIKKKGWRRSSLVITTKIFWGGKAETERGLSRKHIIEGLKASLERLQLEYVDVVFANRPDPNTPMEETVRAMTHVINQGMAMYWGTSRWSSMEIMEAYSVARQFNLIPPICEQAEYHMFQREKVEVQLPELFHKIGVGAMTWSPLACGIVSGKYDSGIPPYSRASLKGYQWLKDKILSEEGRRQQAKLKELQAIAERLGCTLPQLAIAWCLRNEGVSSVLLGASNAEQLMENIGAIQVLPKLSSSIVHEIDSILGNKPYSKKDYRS
Sequence of Alpha-2C adrenergic receptor (Homo sapiens) (P18825 whole entry, looked up): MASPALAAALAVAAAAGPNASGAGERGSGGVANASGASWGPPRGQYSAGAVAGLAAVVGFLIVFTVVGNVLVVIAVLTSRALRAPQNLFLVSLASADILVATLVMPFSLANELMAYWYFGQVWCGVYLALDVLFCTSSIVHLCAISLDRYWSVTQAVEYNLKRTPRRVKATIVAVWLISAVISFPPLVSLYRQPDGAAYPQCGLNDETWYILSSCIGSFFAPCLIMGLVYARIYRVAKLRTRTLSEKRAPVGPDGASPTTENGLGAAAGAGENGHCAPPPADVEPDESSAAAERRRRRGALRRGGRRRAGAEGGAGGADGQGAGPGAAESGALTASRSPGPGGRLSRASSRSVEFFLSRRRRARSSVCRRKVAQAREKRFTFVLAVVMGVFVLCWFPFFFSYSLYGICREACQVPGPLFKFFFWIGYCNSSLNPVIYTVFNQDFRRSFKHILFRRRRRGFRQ

Take `CC1CCc2nn(CC(=O)NCc3ccc(F)cc3)cc2C1` (centres undefined): in assay [1], the cell count stood at 919. In addition, the inhibition was 1.2% (inactive) in assay [1], -72.4% (inactive) in assay [3], -0.348% (inactive) in assay [7] and 20.2% (inactive) in assay [8]. Moreover, the inhibition of aggregation in assay [2] is -5.6% (inactive). Besides, the nuclei count is 112% in assay [2] and 119% in assay [3]. The fluorescence slope in assay [4] was -0.628 (inactive). Moreover, the NADPH fluorescence slope in assay [5] is -3.4e-06 (inactive). For the same compound, the slope in assay [6] is 0.00689 (inactive).
For the compound `O=C(Nc1cccc(F)c1)c1cccc(S(=O)(=O)N2CCOCC2)c1`, the cell count in assay [1] is 566. For the same compound, the inhibition in assay [1] is 3% (inactive); in assay [3], -38.9% (inactive); in assay [7] it was 10.5% (inactive); in assay [8], 98.3% (active). The inhibition of aggregation in assay [2] is -14% (inactive). Also, the figures for the nuclei count in assay [2] and in assay [3] were 94.3% and 92.1%, respectively. The fluorescence slope in assay [4] was -0.504 (inactive). Besides, the NADPH fluorescence slope in assay [5] is -5.2e-05 (inactive). For the same compound, the slope in assay [6] is 0.00763 (inactive).
With `CCC(C(=O)NC1CCCC1)N(Cc1ccco1)C(=O)Cn1nnc(-c2ccc(C)cc2)n1` (centres undefined), the cell count in assay [1] is 478. For the same compound, the inhibition in assay [1] was 1.7% (inactive); in assay [3], -150% (inactive); in assay [7] it was 10.8% (inactive); in assay [8], -7.83% (inactive). The inhibition of aggregation in assay [2] was 10.6% (inactive). Besides, the figures for the nuclei count in assay [2] and in assay [3] were 114% and 112%, respectively. The fluorescence slope in assay [4] was -0.617 (inactive). The NADPH fluorescence slope in assay [5] is -1.6e-05 (inactive). Moreover, the slope in assay [6] is 0.0026 (inactive).
Regarding `Cc1ccc(-c2nnc(SCC(=O)N3CC(C)CC(C)C3)o2)cc1C` (centres undefined), the cell count in assay [1] came to 557. The inhibition in assay [1] was -1.6% (inactive); in assay [3] it was -32.7% (inactive); in assay [7], -0.246% (inactive); in assay [8] it was 9.23% (inactive). The inhibition of aggregation in assay [2] was 1.6% (inactive). In addition, the nuclei count in assay [2] worked out at 32.1%; in assay [3] it was 120%. The fluorescence slope in assay [4] was -0.527 (inactive). Further, the NADPH fluorescence slope in assay [5] is -4.3e-05 (inactive). For the same compound, the slope in assay [6] is 0.00676 (inactive).
Regarding `Cn1c(SCC(=O)Nc2ccc(F)cc2)nnc1-c1cccnc1`, in assay [1], the cell count is 660. Moreover, the inhibition in assay [1] is -1.1% (inactive); in assay [3], -57.8% (inactive); in assay [7], -0.187% (inactive); in assay [8], 21.7% (inactive). Moreover, the inhibition of aggregation in assay [2] was 5.2% (inactive). Further, the nuclei count in assay [2] was 90.3%; in assay [3] it was 110%. Also, in assay [4], the fluorescence slope was -0.578 (inactive). Also, in assay [5], the NADPH fluorescence slope is -4.7e-05 (inactive). Besides, the slope in assay [6] is 0.00652 (inactive).
As for `CCN(CC(=O)NCc1cccs1)C(=O)c1cc(S(=O)(=O)N2CCOCC2)ccc1C`, the cell count in assay [1] was found to be 591. The inhibition in assay [1] was -9.6% (inactive); in assay [3], -82.2% (inactive); in assay [7] it was 1.74% (inactive); in assay [8] it was 27.8% (inactive). For the same compound, in assay [2], the inhibition of aggregation was -22.2% (inactive). Further, the nuclei count in assay [2] is 107%; in assay [3] it was 136%. The fluorescence slope in assay [4] is -0.466 (inactive). Besides, in assay [5], the NADPH fluorescence slope was -3.7e-05 (inactive). Also, the slope in assay [6] is 0.00388 (inactive).
For the compound `CCOC(=O)c1[nH]c(C)c(C(=O)Nc2ccc(C)cc2C)c1C`, the cell count in assay [1] came to 505. For the same compound, the inhibition in assay [1] was 5.8% (inactive); in assay [3], -53.4% (inactive); in assay [7], 1.87% (inactive); in assay [8], 16.3% (inactive). Moreover, in assay [2], the inhibition of aggregation was 20.1% (inactive). Moreover, the figures for the nuclei count in assay [2] and in assay [3] were 36.6% and 103%, respectively. Further, in assay [4], the fluorescence slope was -0.585 (inactive). Moreover, the NADPH fluorescence slope in assay [5] is -1.3e-05 (inactive). For the same compound, in assay [6], the slope is 0.00666 (inactive).
For the compound `CCOc1ccc(NC(=O)CN2CCN(CC(=O)c3ccc(OCC)cc3)CC2)cc1`, in assay [1], the cell count was 418. The inhibition in assay [1] was 2.1% (inactive); in assay [3], -73% (inactive); in assay [7], 10.7% (inactive); in assay [8], 24.5% (inactive). Further, in assay [2], the inhibition of aggregation is -16% (inactive). The nuclei count came out at 110% in assay [2] and 112% in assay [3]. Moreover, the fluorescence slope in assay [4] is -0.397 (inactive). Further, the NADPH fluorescence slope in assay [5] was -5.5e-05 (inactive). Moreover, the slope in assay [6] is 0.00276 (inactive).
For `COc1ccc(-n2cnnc2SCCC#N)cc1`, the cell count in assay [1] was 520. The inhibition is -3.8% (inactive) in assay [1], -115% (inactive) in assay [3], 6.27% (inactive) in assay [7] and 12% (inactive) in assay [8]. Besides, in assay [2], the inhibition of aggregation was -0.2% (inactive). Also, the nuclei count was determined as 82.5% in assay [2] and 122% in assay [3]. Further, the fluorescence slope in assay [4] was -0.549 (inactive). The NADPH fluorescence slope in assay [5] was -2.7e-05 (inactive). Further, the slope in assay [6] is 0.00567 (inactive).
Take `O=C(CSc1nnc(Cn2c(=O)sc3ccccc32)n1-c1ccccc1)Nc1nccs1`: the cell count in assay [1] stood at 645. In addition, the inhibition was 1.8% (inactive) in assay [1], -7.4% (inactive) in assay [3], 2.86% (inactive) in assay [7] and 16.4% (inactive) in assay [8]. Also, the inhibition of aggregation in assay [2] was 9.1% (inactive). For the same compound, the nuclei count was found to be 110% in assay [2] and 104% in assay [3]. In addition, the fluorescence slope in assay [4] is -0.58 (inactive). Further, the NADPH fluorescence slope in assay [5] was -2.9e-05 (inactive). Besides, in assay [6], the slope is 0.00712 (inactive).
Regarding `CCc1ccccc1NC(=O)C(C#N)Cc1cccnc1` (centres undefined), the cell count in assay [1] is 575. For the same compound, the inhibition was -1.5% (inactive) in assay [1], -21.3% (inactive) in assay [3], -6.51% (inactive) in assay [7] and 19% (inactive) in assay [8]. The inhibition of aggregation in assay [2] was 2.2% (inactive). The figures for the nuclei count in assay [2] and in assay [3] were 100% and 104%, respectively. Moreover, the fluorescence slope in assay [4] was -0.51 (inactive). Also, in assay [5], the NADPH fluorescence slope is -9e-07 (inactive). Also, the slope in assay [6] was 0.00548 (inactive).
With `CCn1nnnc1SCC(=O)Nc1nc(-c2cccs2)cs1`, the cell count in assay [1] was 327. Further, the inhibition in assay [1] is -8.9% (inactive); in assay [3], -63.9% (inactive); in assay [7] it was 15.8% (inactive); in assay [8], 20.5% (inactive). The inhibition of aggregation in assay [2] was 9.4% (inactive). The nuclei count in assay [2] was determined as 100%; in assay [3] it was 104%. The fluorescence slope in assay [4] is -0.491 (inactive). Also, the NADPH fluorescence slope in assay [5] was -4.6e-05 (inactive). Also, the slope in assay [6] was 0.00497 (inactive).
For the compound `O=c1c2ccccc2nc(SCc2nc(-c3ccccc3)no2)n1-c1ccc(F)cc1`, the cell count in assay [1] was 719. Besides, the inhibition in assay [1] is -5.5% (inactive); in assay [3], -58.2% (inactive); in assay [7] it was 13.8% (inactive); in assay [8] it was 39.7% (inactive). In assay [2], the inhibition of aggregation is -12.6% (inactive). Also, the nuclei count came to 128% in assay [2] and 114% in assay [3]. Also, the fluorescence slope in assay [4] was -0.538 (inactive). Further, the NADPH fluorescence slope in assay [5] is -3.3e-05 (inactive). The slope in assay [6] was 0.00951 (inactive).
`CCSc1nnc(-c2ccc(OC)cc2)o1`: the cell count in assay [1] is 651. Moreover, the inhibition in assay [1] is 11.1% (inactive); in assay [3] it was 61.5% (inactive); in assay [7], -34% (inactive); in assay [8], -118% (inactive). Moreover, in assay [2], the inhibition of aggregation was 0% (inactive). For the same compound, the nuclei count was 99.1% in assay [2] and 106% in assay [3]. For the same compound, the fluorescence slope in assay [4] is -0.242 (inactive). Moreover, in assay [5], the NADPH fluorescence slope was -1.2e-05 (inactive). In assay [6], the slope is 0.00568 (inactive).
